Bioassay records (PubChem)
An excerpt weighted towards active compounds, which were near 1.6% of everything screened.
Imprint erasure: induces erasure of genomic imprints in mouse ES cells; mouse ES Peg3-LacZ reporter, beta-gal luminescence, 40 h; Potency, µM (titrated, usually from 60.7 µM), without a hit: at the top dose activity change, positive = activation, usual class: activators; hit rate 0.02% among 110,000; AID 1948
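Readout: BetaGlo luminescence (5 min, room temp) for LacZ from the normally silent maternal Peg3 allele in female Peg3LacZ-Neo ES cells. Cells 300/well, 40 h, 37C, 5% CO2. Data normalized per plate to negative controls.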
p53ts 32C tox: p53ts cell cytotoxicity, permissive temperature | hit rate 0.93% among 130,000 | H1299-p53A138V at 32C, ATP luminescence viability, 24 h | Potency, µM (doses to about 46.1 µM), for inactives: at the highest dose activity change, negative = cytotoxicity, actives largely listed as cytotoxic;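 also: 0% = DMSO and -100% = full killing by reference compound; nearly all actives have a fitted effect of over 55% in size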
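Cells: H1299 p53ts (A138V), 600/well, pre-incubated 16–30 h at 37C. Cpd up to 46 uM, 24 h, 32C. Readout: ATPlite luminescence, 20 min RT. Normalization: DMSO vs tamoxifen 100 uM. AC50 by Hill equation.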
p53ts 39C tox: cytotoxicity in p53ts cells at nonpermissive temperature; H1299-p53A138V viability at 39C, ATP luminescence, 24 h; Potency, µM (top dose mostly 46.1 µM), inactives show at the top dose activity change, negative = cell killing, hits mostly cytotoxic; hit rate 1.5% among 130,000; AID 902; also: % is scaled to controls: 0 for no effect and ±100 for the full control effect; nearly all actives have a fitted effect of over 55% in size
Numbers without * were called inactive; ? = inconclusive; · = not tested or not shown; [ ] = dose if it differs, or a comment. Calls follow the shape of the dose curve; as a rule, active = well fitted curve in the direction sought with a large enough effect; inconclusive = small, poorly fitted or top-dose-only effect, or another doubt; inactive = no such curve, though single readings can be large; an effect the other way counts as inactive or inconclusive. Potency is read from the fitted curve at half-maximal effect.

SMILES | Imprint erasure | p53ts 32C tox | p53ts 39C tox
COC(=O)CNC(c1ccccc1)c1cc(Br)ccc1NC(=O)c1cc(OC)c(OC)c(OC)c1 (configuration not stated) | -12%[10.9 µM] | 18% | 12%
O=C(Nc1cccc(Cl)c1)c1cnc[nH]1 | -22%[10.9 µM] | -8% | 24%
CC(C)c1ccc(NC(=O)CSc2ncnc3c2sc2ccccc23)cc1 | -7%[10.9 µM] | 2% | ?
Oc1cccc2ccc(Nc3ccccn3)nc12 | · | 16µM* | 10µM*
Cc1ccccc1-c1ccc2ncnc(N3CCNCC3)c2c1 | -22% | 21% | 16%
O=C(O)[C@@H](c1ccccc1)[C@@H](C(=O)O)c1ccccc1 | -9%[10.9 µM] | -4%[9.22 µM] | 3%[9.22 µM]
Nc1ccc2oc(-c3cccc(Br)c3)nc2c1 | -63% | ? | ?
CC(C)(C)c1c2c(c(C(C)(C)C)c3c1OCN(Cc1ccccc1)C3)OCN(Cc1ccccc1)C2 | -4%[10.9 µM] | -5%[9.22 µM] | -2%[9.22 µM]
CC(C)Oc1cccc(C(=O)Nc2ccc(CN3CCOCC3)cc2)c1 | -3% | -16% | -20%
O=C(CCC1CCCC1)Nc1ccc(OCC(=O)N2CCOCC2)cc1 | · | 7.9µM* | ?
O=C(N/N=C/c1c[nH]c2ccccc12)c1cc(-c2cccc3ccccc23)n[nH]1 | · | 3% | 14%
CCC(C)Nc1ncnc2c1cnn2-c1ccc(F)cc1 (configuration not stated) | -9%[10.9 µM] | ? | 7.9µM*
CCCOc1ccc(CN2C(=O)C(=O)c3cccc(C)c32)cc1 | -26%[10.9 µM] | 43% | 16µM*
O=C(Nc1nnc2n1CCS2)c1ccccc1 | -17%[10.9 µM] | -2% | -1%
CCCCN1C(C(=O)c2ccccc2)=C(OC(=O)CC)c2ccccc2S1(=O)=O | -24%[10.9 µM] | -21% | 16µM*
O=C(Nc1cccnc1)c1cc(-c2cccc(Cl)c2)on1 | 8%[10.9 µM] | 6% | 23%
CC(C)(C)c1cc(Br)ccc1OCC(=O)Nc1ncn[nH]1 | -12% | 12% | 3%
COc1ccc(-c2cn3cccnc3n2)cc1NC(=O)Nc1cc(C)ccc1C | -19%[10.9 µM] | 16µM* | ?
COc1ccc(-c2cc(C(=O)Oc3ccc(Br)cc3)c3ccccc3n2)cc1 | -18%[10.9 µM] | ? | 13µM*
COc1ccc(NS(=O)(=O)c2ccc3[nH]c4c(c3c2)CCCC4)cc1Cl | · | 6% | ·
CC1CCN(c2nc3ccc(C(=O)O)cc3s2)CC1 | · | 10µM* | ?
COc1ccc(NC(=O)c2c(C)oc3ccc(O)c(CN4CCC(C)CC4)c23)cc1Cl | -7%[10.9 µM] | -6% | 32µM*
C#CCCCO/N=C1/C[C@@H](O)[C@@H](O)[C@@H]2[C@H]3C(=O)N(c4ccc(F)cc4F)C(=O)[C@@H]3CC[C@@H]12 | · | -1%[9.22 µM] | 13%[9.22 µM]
Cc1ccc(CCNC(=O)CCCn2nc(C)c3c(C)n(-c4ccccc4)nc3c2=O)cc1 | 22%[10.9 µM] | 8% | 0%
Cc1ccc(NC(=O)c2ccc(NC(=O)N3CCSc4ncccc43)cc2)c(Cl)c1 | -12%[10.9 µM] | 10µM* | ?
SMILES | Imprint erasure | p53ts 32C tox | p53ts 39C tox
Fc1ccc(F)c(Nc2c3c(nc4ccc(Cl)cc24)CCC3)c1 | -7%[10.9 µM] | -14% | -7%
CCCCN(CCCC)CCCNC(=O)c1ccc2nc(N3CCCCC3)sc2c1 | -22%[10.9 µM] | 5% | -14%
COc1ccc(C(=O)NCC(c2cccnc2)N2CCN(c3ccc(F)cc3)CC2)cc1OC (configuration not stated) | -5% | -5% | -8%
CC(NC(=O)C1CCN(c2nc3ccccc3nc2C(F)(F)F)CC1)c1ccccc1 (configuration not stated) | -6%[10.9 µM] | 2% | 5%
CS(=O)(=O)c1ccc(Sc2nc3ccccc3s2)c([N+](=O)[O-])c1 | · | · | 22µM*
CCCCCCCCCCCCC/C=C/[C@@H](O)[C@@H](N)CO | -67% | · | ·
COc1ccc(Nc2cc(C(=O)NCCCN(C)C3CCCCC3)c3ccccc3n2)c(OC)c1 | -7%[10.9 µM] | -6% | ?
O=C(C1CCN(c2ncnc3c2nc2n3CCCCC2)CC1)N1CCN(c2cccc(Cl)c2)CC1 | · | 3% | ·
CCOCCCNCC(O)c1ccccc1 (configuration not stated) | · | · | 11%
CCOc1ccccc1NS(=O)(=O)c1c(C(=O)OC)sc2cccc(F)c12 | -7%[10.9 µM] | 11% | -6%
Cc1cccc(NC(=O)c2sc(NC(=O)c3ccco3)c(C#N)c2C)c1C | · | -6% | -6%
CS(=O)(=O)c1nc(-c2cccs2)cc(C(F)(F)F)n1 | -40% | ? | ?
CCCC(=O)Nc1cccc(-c2nc3cc(C)c(C)cc3o2)c1 | -45% | 16µM* | ?
CCc1ccccc1NC(=O)Cn1c(=O)n(CCc2ccccc2)c(=O)c2sc3ccccc3c21 | -12%[10.9 µM] | -12% | 10µM*
O=C(CSc1nc(-c2ccccc2)no1)N1CCN(c2ccccc2F)CC1 | 24%[10.9 µM] | -1% | -16%
COc1ccc(NC(=O)Nc2ccccc2OCc2cc(=O)n3ccccc3n2)c(OC)c1 | 7%[10.9 µM] | ? | 16µM*
CCCCN(C)CCNC(=O)c1cc(-c2ccc(Cl)s2)nc2ccccc12 | -9%[10.9 µM] | 7% | 13µM*
COCC(=O)/C=C1\Sc2ccccc2N1C | -29% | -14% | -1%
COc1ccc(N2CCN(C(=O)Cn3cnc4sc(C)c(S(=O)(=O)N5CCCCC5)c4c3=O)CC2)cc1 | -6%[10.9 µM] | -1% | 26%
Cc1cc(C)c2sc(N3CCN(C(=O)c4ccc(N(C)C)cc4)CC3)nc2c1 | 7%[10.9 µM] | -9% | -8%
CSc1ncc(Cl)c(C(=O)Nc2c(C(=O)c3ccc(C)c(F)c3)oc3ccccc23)n1 | -6%[10.9 µM] | 7% | 1%
CCCN1CCN(CCCNC(=O)c2cc3c(s2)-c2ccccc2OC3)CC1 | -12%[10.9 µM] | -17% | ?
O=C(Nc1ccccc1N1CCN(C(=O)c2ccc(Cl)cc2)CC1)c1cc2ccccc2o1 | -2% | 17% | 4%
COc1ccc(-n2nnnc2S(=O)(=O)Cc2ccc(C(=O)O)cc2)cc1 | -37% | 31% | 14%
CC(=O)Oc1c(C)cc(OCC(O)CNC(C)C)c(C)c1C (configuration not stated) | -23% | · | ·
SMILES | Imprint erasure | p53ts 32C tox | p53ts 39C tox
COc1ccc(Cl)cc1NC(=O)CCn1nc(C)cc1C | -10%[10.9 µM] | -1% | -9%
CCC(=O)Nc1cccc(NC(=O)c2cc3ccccc3o2)c1 | -76% | 10µM* | 13µM*
COc1ccccc1-c1noc(-c2ccncc2)n1 | -81% | ? | ?
COc1ccc(-c2nnc(SC(C)C(=O)Nc3ccc4c(c3)OCCO4)o2)cc1 (configuration not stated) | -16% | 16µM* | 13µM*
O=C(NCC1CCN(Cc2ccccc2F)CC1)Nc1ccc(F)c(Cl)c1 | -13%[10.9 µM] | 9% | -26%
Fc1ccc(Nc2nc3nonc3nc2Nc2cccc(C(F)(F)F)c2)cc1 | -25%[10.9 µM] | ? | 13µM*
